Source: PubChem BioAssay (NCI)
About 83,000 compounds went through this panel and 20% of them were active in at least one assay; those are over-represented in the sample as a whole.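 Values shown are percent growth following 48 h exposure of cells in 96-well plates to a single concentration of compound; below 10 was considered active.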 Unmarked numbers belong to inactive results. The source made the active and inactive calls.

Legend:
Test in all cases: NCI-60 one-dose screen, 48 h (100 = growth as untreated, 0 = no growth, -100 = all killed)
Settings in all cases: 10 µM unless noted
[1] = system: HCT-15 colon
[2] = system: HT29 colon
[3] = system: SNB-75 CNS
[4] = system: SNB-19 CNS
[5] = system: U251 CNS
[6] = system: PC-3 prostate
[7] = system: SK-MEL-5 melanoma
[8] = system: UACC-62 melanoma
[9] = system: LOX IMVI melanoma
[10] = system: SK-MEL-2 melanoma
[11] = system: EKVX NSCLC
[12] = system: SN12C renal
[13] = system: UO-31 renal
[14] = system: TK-10 renal
[15] = system: ACHN renal
[16] = system: CAKI-1 renal
[17] = system: A498 renal
[18] = system: CCRF-CEM leukemia
[19] = system: MOLT-4 leukemia
[20] = system: SK-MEL-28 melanoma

Row | SMILES | growth [1] | growth [2] | growth [3] | growth [4] | growth [5] | growth [6] | growth [7] | growth [8] | growth [9] | growth [10] | growth [11] | growth [12] | growth [13] | growth [14] | growth [15] | growth [16] | growth [17] | growth [18] | growth [19] | growth [20]
1 | O=C(NN1C(=O)/C(=C/C=C/c2ccc([N+](=O)[O-])o2)SC1=S)c1ccc([N+](=O)[O-])cc1 | -85.4% (active) | -80.3% (active) | -91.1% (active) | -100% (active) | -89.4% (active) | -72.5% (active) | -100% (active) | -99.6% (active) | -97.1% (active) | -89.8% (active) | -97.8% (active) | -99.9% (active) | -100% (active) | -98% (active) | -100% (active) | -100% (active) | -95.8% (active) | -37.2% (active) | -3.98% (active) | 
2 | COc1ccc2[nH]c(O)c(N=Nc3nc(-c4ccc(Cl)cc4)cs3)c2c1 | -53.3% (active) | -18.4% (active) | -66.9% (active) | 24.1% | -75.6% (active) | -10.5% (active) | 8.45% (active) | -32.3% (active) |  | 14% | -3.25% (active) | -69.2% (active) | -61.4% (active) | 7.57% (active) | -79.1% (active) | -37.6% (active) | -89.7% (active) | 15.7% | -16.5% (active) | -24.2% (active)
3 | COc1ccc(/C=C/C(=O)c2ccc(S(=O)(=O)NCCNc3nc(N(C)C)nc(N4CCOCC4)n3)cc2)cc1 | 59.3% | 81.1% | 61.8% | 81.2% | 77.4% | 77.4% | 94.6% | 76.9% | 79.7% | 94.9% | 81.1% | 91.6% | 74.5% | 114% | 104% | 73.2% | 89.2% | 80% | 34.7% | 
4 | CCOC(=O)/C(F)=C/C1CC1C1CCN(C(=O)OC(C)(C)C)CC1 (stereo not drawn) | 89.2% | 77.9% | 93.9% | 96.5% | 99.8% | 96.3% | 69.3% | 93.6% | 103% | 110% | 74.4% | 62.6% | 81.6% | 104% | 97.4% | 93.7% | 127% | 104% | 106% | 
5 | O=C(c1cc2cc(OCCCN3CCC3)ccc2[nH]1)N1C[C@@H](CCl)c2c1cc(OCc1ccccc1)c1ccccc21 | -21.1% (active) | -25.2% (active) | -79.5% (active) | -12.1% (active) | -80.7% (active) | -21.4% (active) | -23.2% (active) | -82.6% (active) |  | -93.4% (active) | -46% (active) | -40.1% (active) | -84.6% (active) | -3.9% (active) | -96.8% (active) | -84.6% (active) | -25.3% (active) | -18.2% (active) | -15.4% (active) | -45.8% (active)
6 | CCCSc1nnc(-c2c(C)nc3sccn23)o1 | 65.8% | 101% | 91.5% | 81.2% | 87.5% | 86.6% | 81.6% | 69.1% |  | 104% | 66.8% | 87.1% | 69.9% | 113% | 84.9% | 79.4% | 92.3% | 86.3% | 94.4% | 106%
7 | O=C(Nc1ccc(F)cc1)Nc1nc2ccc([N+](=O)[O-])cc2s1 | 6.88% (active) | 4.5% (active) | -16.6% (active) | 15.1% | 6.53% (active) | 18.4% | -84% (active) | -5.55% (active) |  | -44.6% (active) | 1.79% (active) | -0.399% (active) | 4.33% (active) | 6.73% (active) | 2.52% (active) | -12.5% (active) | -15% (active) | 11.5% | 14.6% | 7.31% (active)
8 | Oc1cncc(-c2ccc3ncnc(N4CCc5cc(F)c(Cl)cc54)c3c2)c1 | 66.3% | 57.8% | 25.6% | 38.6% | 39.1% | 57.4% | 78.5% | 71.8% | 38.8% | 66.4% | 59.2% | 44.2% | 35.7% | 78.8% | 46% | 41.5% | -1.41% (active) | 76.2% | 57.6% | 
9 | Cc1ccc2nc(COc3ccc(C(=O)NNC(=O)Nc4ccc(Cl)c(C(F)(F)F)c4)cc3)[nH]c2c1 | 97.2% | 75.9% | 94.1% | 24.9% | -1.34% (active) | 18.1% | 35.3% | 40.1% | 69.1% | 98.4% | 77.3% | 38.7% | 110% | 110% | 89.7% | 73.2% | 116% | 41.6% | 75.5% | 
10 | O=C(CSc1nnc(-c2ccc(-c3nc4ccccc4[nH]3)cc2)o1)Nc1ccc(Br)cc1 | 17.5% | 22.6% | 63.3% | -46.2% (active) | -81.6% (active) | 12.4% | 21.6% | 30.5% | -85.5% (active) | 41.4% | 27.1% | 21.9% | 63.2% | 56.7% | -60.9% (active) | 25.2% | 109% | 23% | 4.27% (active) | 
11 | Nc1nn2c(-c3cc4ccccc4oc3=O)ccnc2c1N=Nc1ccccc1 | 82.5% | 124% | 40% | 4.86% (active) | 6.17% (active) | 82.5% | 67.6% | 92.7% | 34% | 97.4% | 66.9% | 48.6% | 63.2% | 103% | 54.9% |  | 111% | 101% | 113% | 
12 | C#CCN(C)CCCOc1ccc(N(C)C(=O)c2cc(C(C)C)c(O)cc2O)cc1Cl | 4.84% (active) | 9.18% (active) | 26.2% | 22.1% | 11.4% | 20% | -94.4% (active) | -17.6% (active) | -89.2% (active) | -6.01% (active) | 15.9% | 11.5% | 16.5% | 21.4% | 15.7% | 16.6% | 39.7% | 13.9% | -14% (active) | 
13 | O=C(Nc1nc2ccc([N+](=O)[O-])cc2s1)Nc1ccccc1F | 13.9% | 5.55% (active) | 18.8% | 10.2% | 6.8% (active) | 13.9% | -51.6% (active) | 22.4% | 10.5% | 6.45% (active) | 5.56% (active) | 2.55% (active) | 6.12% (active) | 17.9% | 1.6% (active) | -8.16% (active) | -18.3% (active) | 15.5% | 15.7% | 
14 | CCOc1ccccc1[C@H]1C(C(=O)c2ccc(Cl)cc2)C2(N[C@@H]1c1ccccc1)C(=O)Nc1ccccc12 (stereo partly drawn) | 7.49% (active) | -0.161% (active) | 46.9% | 27% | 29.9% | 7.19% (active) | -90.7% (active) | -4.32% (active) | -48.1% (active) | -46.5% (active) | 9% (active) | -77.8% (active) | 8.77% (active) | 36% | 2.68% (active) | 8.88% (active) | -2.33% (active) | 12.1% | -26.4% (active) | 
15 | O=C(c1ccc(Cl)cc1)C1[C@H](c2ccccc2Cl)[C@@H](c2ccccc2)NC12C(=O)Nc1ccc(Br)cc12 (stereo partly drawn) | -83.8% (active) | -82.3% (active) | -28.7% (active) | -54.6% (active) | -71.6% (active) | -27.9% (active) | -95.5% (active) | -86.2% (active) |  | -89.9% (active) | -42.2% (active) | -83.9% (active) | -97.5% (active) | -2.31% (active) | -69.2% (active) | -47.6% (active) | -48% (active) | -13.5% (active) | -24.5% (active) | -95.4% (active)
16 | CC(C)(C)OC(=O)N1C/C(=C\c2ccc(F)cc2)C(=O)/C(=C/c2ccc(F)cc2)C1 | -61% (active) | -87.2% (active) | 13.2% | -89.6% (active) | -100% (active) | -31.1% (active) | -92.3% (active) | -96.1% (active) |  | -36.4% (active) | -52.6% (active) | -93.7% (active) | -73.5% (active) | 10% | -100% (active) | -37.4% (active) | 97% | -6.19% (active) | -7.57% (active) | -95.9% (active)
